Test results from PubChem BioAssay (NCI).
About 83,000 compounds went through this panel and 20% of them were active in at least one assay; those are over-represented in the sample as a whole.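 Single-concentration screen, 48 h exposure, 96-well plates. Endpoint: percent growth. Below 10 = active.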 Unmarked numbers belong to inactive results. Active and inactive are the calls of the source.

Tests used:
Assay in all cases: NCI-60 one-dose screen, 48 h (100 = growth as untreated, 0 = no growth, -100 = all killed)
Conditions in all cases: 10 µM unless noted
HCT-15 colon = test system: HCT-15 colon
HT29 colon = test system: HT29 colon
SNB-75 CNS = test system: SNB-75 CNS
SNB-19 CNS = test system: SNB-19 CNS
U251 CNS = test system: U251 CNS
PC-3 prostate = test system: PC-3 prostate
SK-MEL-5 melanoma = test system: SK-MEL-5 melanoma
UACC-62 melanoma = test system: UACC-62 melanoma
LOX IMVI melanoma = test system: LOX IMVI melanoma
SK-MEL-28 melanoma = test system: SK-MEL-28 melanoma

Row | Structure (SMILES) | growth (HCT-15 colon) | growth (HT29 colon) | growth (SNB-75 CNS) | growth (SNB-19 CNS) | growth (U251 CNS) | growth (PC-3 prostate) | growth (SK-MEL-5 melanoma) | growth (UACC-62 melanoma) | growth (LOX IMVI melanoma) | growth (SK-MEL-28 melanoma)
1 | OC1CSSC1Cn1cnc2c(Nc3ccc(F)c(Cl)c3)ncnc21 (stereo not given) | 92.5% | 83.2% | 114% | 90.4% | 84.3% | 80.5% | 88.2% | 16.3% | 47.9% | 78.3%
2 | CC(=O)c1c(/C=C/c2ccc(C)cc2)c2ccccc2[nH]c1=O | 102% | 105% | 73.7% | 73.5% | 86% | 81.2% | 95.9% | 80.7% | 84.7% | 110%
3 | COc1ccc(-c2csc(NC(=O)CSc3nc(C)cc(=O)[nH]3)n2)cc1 | 102% | 107% | 95.9% | 89.3% | 102% | 94.9% | 96.7% | 87.7% | 96.3% | 106%
4 | CCCCC/C=C/CCC(=O)N[C@H]1[C@H](Oc2c3cc4cc2Oc2ccc(cc2Cl)[C@@H](O[C@@H]2O[C@H](CO)[C@@H](O)[C@H](O)[C@H]2NC(C)=O)[C@@H]2NC(=O)[C@H](NC(=O)[C@@H]4NC(=O)[C@H]4NC(=O)[C@@H](Cc5ccc(c(Cl)c5)O3)NC(=O)[C@@H](N)c3ccc(O)c(c3)Oc3cc(O)cc4c3)c3ccc(O)c(c3)-c3c(O[C@H]4O[C@H](CO)[C@@H](O)[C@H](O)[C@@H]4O)cc(O)cc3[C@H](C(=O)O)NC2=O)O[C@H](CO)[C@H](O)[C@@H]1O | 111% | 103% | 109% | 87.3% | 95.7% | 89.9% | 108% | 96.4% | 91.5% | 119%
5 | [2H]C([2H])([2H])Oc1c(F)cccc1/C=C/C(=O)/C=C(O)/C=C/c1cccc(F)c1OC([2H])([2H])[2H] | 81.4% | 103% | 114% | 94.4% | 87.8% | 88.4% | 101% | 92% | 85.8% | 98.1%
6 | Cc1cc(N2CCOCC2)nc(N(CCCNc2ccnc3cc(Cl)ccc23)Cc2ccc3c(c2)OCO3)n1 | -31.6% (active) | -61% (active) | -43.3% (active) | 40.6% | -47.6% (active) | 15.9% | -37.2% (active) | -18.4% (active) | -90.8% (active) | -42.6% (active)
7 | O=C(CSc1nc(-c2ccccc2)cn1-c1ccc(Cl)cc1)c1ccc([N+](=O)[O-])cc1 | 76.1% | 56.1% | 93.8% | 90.8% | 93.3% | 73.2% | 80.8% | 66.2% | 96.1% | 89%
8 | COc1ccc(C(=O)/C=C/c2ccc(Cl)cc2)cc1S(N)(=O)=O | 26.3% | 43.6% | 82.5% | 14% | 32% | -55.6% (active) | 85.7% | 46.4% | 10.6% | 97.8%
9 | COc1ccc(S(=O)(=O)Oc2ccc(-c3sc4cc(OS(=O)(=O)c5ccc(OC)cc5)ccc4c3C(=O)c3ccc(OCCN4CCCCC4)cc3)cc2)cc1 | 101% | 92% | 70.9% | 103% | 99.7% | 106% | 101% | 101% | 101% | 103%
10 | CC1(C)CC(=O)C2=C(C1)OC(C(=O)c1ccccc1)C2c1cccc(Oc2ccccc2)c1 (stereo not given) | 45.6% | 43.1% | 40.7% | 60.8% | 40.8% | 24% | 36.3% | 35.9% | 37% | 74.4%
11 | COc1cccc2cc(N(C)c3nc(C)nc4c3CCC4)ccc12 | 8.06% (active) | 2.44% (active) | 30.5% | 30.4% | 5.05% (active) | 9.9% (active) | -35.5% (active) | 20.3% | 19.3% | 70.7%
12 | Cn1cc(-c2nc(-c3c[nH]c4ccncc34)cs2)c2cc(F)ccc21 | -81.8% (active) | -80.4% (active) | -95% (active) | -80.3% (active) | -89.1% (active) | -73.1% (active) | -97.9% (active) | -85.7% (active) | -94.5% (active) | -95.1% (active)
13 | COc1ccc(-c2cc(-c3ccc(N(C)C)cc3)nc(NC(=O)c3cccnc3)n2)cc1 | 95% | 108% | 99% | 93.2% | 98.9% | 90.3% | 97.1% | 95.1% | 97.1% | 106%
14 | CC(CN)[C@@H]1CC[C@]2(CO)CC[C@]3(C)[C@H](CC[C@@H]4[C@@]5(C)CCC(NCCO)C(C)(C)[C@@H]5CC[C@]43C)[C@@H]12 (stereo not given in full) | 38.4% | 1.25% (active) | 59.5% | 78.5% | 18.4% | 69.4% | 32.9% | 91.9% | -64.4% (active) | -5.2% (active)
15 | C=C1C(=O)O[C@H]2[C@H]1CC/C(COC(=O)NCc1ccc(Cn3c(=O)sn(CCCC)c3=O)cc1)=C\CC[C@@]1(C)O[C@@H]21 | 24.4% | 0.335% (active) | 82.7% | 100% | 60.4% | 59.9% | 96.3% | 53.3% | 26.8% | 55.5%
16 | C#CC#CC#CC#CC#CC#CC#CC#CC[C@@H]1OC[C@H](COC(=O)O[C@@H](C(=O)O[C@H]2C[C@@]3(O)[C@@H](OC(=O)c4ccccc4)[C@@H]4[C@]5(OC(C)=O)CO[C@@H]5C[C@H](O)[C@@]4(C)C(=O)[C@H](OC(C)=O)C(=C2C)C3(C)C)[C@@H](NC(=O)c2ccccc2)c2ccccc2)O1 | 98.8% | 4.07% (active) | 34.9% | 38.1% | 28.5% | 26.1% | 48.7% | 35% | 34.3% | 52.2%
17 | Nc1ncc(-c2ccc3ncnc(N4CCc5cc(F)c(Cl)cc54)c3c2)cc1C=O | 26.5% | 16.4% | -38.3% (active) | 37% | 48.5% | 20.1% | 2.88% (active) | -17.2% (active) | 19.2% | 10.2%
18 | CSc1nc(N)c2c(n1)NC(c1ccccc1)C1CCc3ccccc3C1=N2 (stereo not given) | 46.8% | 42.7% | 84% | 79% | 68.2% | 11.9% | 51% | 42.6% | 43.3% | 81.5%
19 | Cc1ccc(-c2nnc(SCc3nc(N)nc(Nc4ccccc4F)n3)n2-c2ccccc2)cc1 | 91.3% | 98.5% | 102% | 91.8% | 92.8% | 87.7% | 91.5% | 86% | 100% | 97.5%
20 | C#Cc1ccc(NC(=O)Cc2ccc(/C=C/C(=O)c3nccn3C)cc2)cc1 | 23% | 6.76% (active) | 12.7% | 39.3% | 15.1% | 39.6% | 87.3% | 72.9% | 24.1% | 107%
21 | CCCS(=O)(=O)Nc1cccc(Nc2ncnc3cc(NC(=O)CCl)ccc23)c1Cl | -26.7% (active) | -63.4% (active) | -93.3% (active) | 0.0363% (active) | -93.3% (active) | -25.7% (active) | -85.3% (active) | -66.2% (active) | -83.9% (active) | -22.8% (active)
22 | Cc1cc2c(c(C)n1)CN(C(=O)Nc1nc(-c3cncs3)ccc1N)C2 | 102% | 91% | 90.3% | 99.5% | 86.9% | 104% | 105% | 91.9% | 111% | 105%
23 | COc1ccc(Nc2nccc(Nc3ccc4[nH]ncc4c3)n2)cc1 | 6.21% (active) | 12.1% | 65.8% | 59.7% | 35.5% | 13.5% | 1.85% (active) | 38.6% | 19% | 65.8%
24 | CC(C)(C)n1cc(-c2ccnc(NCCNS(=O)(=O)c3cccc4ccccc34)c2)c(-c2cccc(O)c2)n1 | 20.9% | 6.71% (active) | 37.9% | 88% | 57.5% | 59% | 45.1% | 76.9% | 61.8% | 83.4%
25 | Nc1nc(N)c2c(n1)NC(c1ccc3c(c1)OCO3)CC(c1cccc(Nc3ccncc3)c1)=N2 (stereo not given) | 98.4% | 61.3% | 66.9% | 94.5% | 80.8% | 50.8% | 90% | 87.6% | 48.5% | 108%
